Screens as filed in PubChem.
Ecoli rRNA inh: reduced GFP signal of wild-type E. coli, primary screen, bacterial rRNA inhibitor project, GFP/RFP fluorescence, OD600, single point; E. coli WT GFP vs humanized-ribosome RFP mutants, 24 h; stronger effect = lower value; DMSO median 0, no signal -100; GFP signal change (wild-type ribosome), % (concentration not given with the values); 350,000 compounds, 1.6% hits; AID 720706, 2013;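 active means significant combined selectivity score with lowered wild-type GFP, culture density cut under 30%, mutant RFP and density less affected; inactive means any of these conditions unmet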
RAD52 anneal inh: RAD52 DNA annealing inhibitors, primary screen, biochemical, FRET, single point, set 2; 360,000 compounds, 0.46% hits; DNA repair protein RAD52 homolog (Homo sapiens), P43351; inhibition, % at 18.7 µM; recombinant RAD52 DNA annealing, FRET fluorescence;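 active means every replicate showing at least 50% inhibition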
NSD2 HMT inh: NSD2 histone methyltransferase inhibitors, primary screen, biochemical, AlphaScreen, single concentration, set 2. AID 743445, 2014. inhibition, % at 12.5 µM. 310,000 compounds, 0.54% hits. Histone-lysine N-methyltransferase NSD2 (Homo sapiens), O96028. NSD2 peptide methylation, 120 min; in the data active means inhibition above about 50%
CASP6 VEID inh: human caspase-6 inhibitors, primary screen, biochemical, VEID-R110 fluorescence, single point, set 2. P55212. purified caspase-6, Z-VEID-R110 cleavage fluorescence. inhibition, % at 12.5 µM. 350,000 compounds, 0.53% hits;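 active means mean inhibition across replicates at least about 35%, with every replicate also reaching that limit, limit read from the data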;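 further: 0% = median of neutral control wells and 100% = no fluorescence left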
AF4-AF9 inh: inhibitors of AF4 peptide binding to AF9, primary screen, biochemical, AlphaScreen, biotin-AF4 peptide, FLAG-AF9, single point | inhibition, % at 10 µM | Protein AF-9 (Homo sapiens), P42568 | 350,000 compounds, 0.47% hits;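 active means every replicate reaching a set inhibition limit, whatever the replicate mean, cut at about 25% in these data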;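 further: 0% = plate neutral control median and 100% = total signal loss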
Target sequence (P42568 whole entry, looked up): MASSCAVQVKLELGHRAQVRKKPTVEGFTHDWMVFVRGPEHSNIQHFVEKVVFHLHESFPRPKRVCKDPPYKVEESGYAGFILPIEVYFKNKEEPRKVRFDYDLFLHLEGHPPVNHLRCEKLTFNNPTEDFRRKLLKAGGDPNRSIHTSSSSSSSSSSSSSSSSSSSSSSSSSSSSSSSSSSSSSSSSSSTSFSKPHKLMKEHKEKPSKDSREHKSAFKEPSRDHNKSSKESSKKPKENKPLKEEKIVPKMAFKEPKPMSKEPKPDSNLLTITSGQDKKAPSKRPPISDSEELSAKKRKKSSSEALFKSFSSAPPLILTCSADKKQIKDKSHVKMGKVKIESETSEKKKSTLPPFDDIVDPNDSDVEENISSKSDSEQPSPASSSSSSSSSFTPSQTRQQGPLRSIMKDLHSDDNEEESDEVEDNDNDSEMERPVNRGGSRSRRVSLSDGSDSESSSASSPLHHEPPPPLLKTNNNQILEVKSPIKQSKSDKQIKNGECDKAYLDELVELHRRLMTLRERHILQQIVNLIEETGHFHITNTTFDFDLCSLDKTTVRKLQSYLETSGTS
Alpha artifact: AlphaScreen signal interference with preloaded methylated product, dose response, artefact control for NSD2 inhibitor project, biochemical, cherry-picked samples. AlphaScreen artifact counterscreen, preloaded methylated H4 peptide. shares compounds with NSD2 HMT inh. 1,500 compounds, 9.4% hits. AC35, µM (titrated, usually from 10 µM), without a hit: at the highest dose activity change, negative = signal loss; call rule not given here
Active calls of the source: *; . = no result shown. Shown are actives, neighbours in structure and some others; about 2.5% of the full set was active somewhere.

SMILES	Ecoli rRNA inh	RAD52 anneal inh	NSD2 HMT inh	CASP6 VEID inh	AF4-AF9 inh	Alpha artifact
Nc1ccccc1-c1nc2ccccc2[nH]c1=O	3.9	0.2	-2.5	-2.3	-1.4	.
COc1ccc(CCNC(=O)CN2C(=O)C(=O)N(C3CCCC3)C2=O)cc1OC	.	-16.5	55.0*	-1.6	2.1	0.3%
Cn1c(SCc2ccccc2C#N)nc2ccccc2c1=O	3.7	-22.5	99.6*	-2.1	1.8	-2.3%
CCNC(=O)[C@H]1[C@H](CO)[C@H]2Cn3c(ccc(C4=CCCC4)c3=O)[C@H]2N1C(=O)C1CC1	3.9	-18.1	.	2.6	0.5	.
C=CCN(c1ccc(OC)cc1)S(=O)(=O)c1ccc(Cl)c(C(=O)OCC(=O)c2c(N)n(C)c(=O)n(C)c2=O)c1	.	-22.4	0.1	-3.4	1.5	.
C[C@@H]1CCCCO[C@@H](CN(C)S(=O)(=O)c2ccc(F)cc2)[C@@H](C)CN([C@@H](C)CO)C(=O)c2cc(NC(=O)Nc3ccccc3)ccc2O1	1.4	.	.	.	.	.
COC1=CC(=O)C(OC)=C(OC)C1=O	32.4	-1.0	100.7*	-1.2	-0.9	3.2%
O=C(O)c1cc([N+](=O)[O-])ccc1NCCCc1ccccc1	-56.9	-10.5	.	6.1	-0.6	.
Cc1ccc(S(=O)(=O)Nc2ccc3c(c2)C(=O)N([C@@H](C)CO)C[C@@H](C)[C@@H](CN(C)S(=O)(=O)c2ccc(Cl)cc2)O3)cc1	-2.6	-1.4	.	-1.9	4.0	.
C[N+](C)(C)CCC(=O)N1C/C(=C/c2ccccc2)C(=O)/C(=C\c2ccccc2)C1	1.4	43.4	50.2*	-3.8	-5.6	-3.9%
O=C(O)c1ccc(NS(=O)(=O)c2ccc3c(c2)C2C=CCC2C(c2ccccc2F)N3)cc1 (centres undefined)	10.6	-103.7	158.8*	46.5*	3.9	-2.1%
CCCC(=O)Nc1ccc(C(=O)O)cc1NC(=O)CCC	.	.	72.3*	.	.	-1.6%
CCOC(=O)CNc1ccc(C(=O)OCC)cc1[N+](=O)[O-]	.	.	-2.0	.	.	.
Cc1ccc(S(=O)(=O)Nc2ccc3c(c2)C(=O)N([C@H](C)CO)C[C@H](C)[C@@H](CN(C)C(=O)CCCN(C)C)OCCCC[C@H](C)O3)cc1	1.7	19.9	.	-2.1	0.0	.
COc1ccc2c3c(n(C)c2c1)[C@H](CO)N(Cc1ccc(Cl)cc1)CC31CN(CC2CC2)C1	-4.9	.	.	.	-0.8	.
C[C@@H]1CN([C@@H](C)CO)C(=O)c2c(c3ccccc3n2C)-c2ccccc2CO[C@H]1CN(C)Cc1cccc(F)c1	-4.3	5.0	.	0.1	4.8	.
Cc1c(CC(=O)O)c(=O)oc2c(C)c3occ(-c4ccc(Br)cc4)c3cc12	-33.2	-10.7	3.9	5.0	1.0	.
O=C1NC(NS(=O)(=O)c2ccccc2)(C(F)(F)F)C(=O)N1c1cccc(Cl)c1 (centres undefined)	-5.7	-11.1	96.2*	0.6	-3.2	-1.5%
O=C1C(=C(I)I)c2ccccc2-c2ccccc21	-46.1	-15.0	131.2*	23.6	1.2	-16.2%
COC(=O)c1ccc(NC(=O)COc2ccc(S(=O)(=O)N3CCCCC3)cc2)cc1	.	.	0.6	.	.	.
CNC[C@@H]1Oc2c(NS(=O)(=O)c3cn(C)cn3)cccc2C(=O)N([C@H](C)CO)C[C@@H]1C	-0.2	-6.9	.	-0.6	-3.2	.
N#Cc1ccc(-c2ccco2)nc1SCc1ccccc1	.	.	55.0*	.	.	-0.6%
Cc1ccc(C)c(N2C(=N)S/C(=C\c3ccc(-c4ccccc4C(=O)O)o3)C2=O)c1	-22.4	-83.6	53.8*	37.5*	-4.5	-2.8%
C[C@H](CO)N1C[C@H](C)[C@H](CN(C)Cc2ccc(Oc3ccccc3)cc2)Oc2ccc(NC(=O)C3CC3)cc2CC1=O	3.9	11.4	.	.	6.1	.
O=C(COc1ccc(S(=O)(=O)N2CCCC2)cc1)Nc1ccc(F)cc1	-8.0	-12.5	68.1*	2.7	0.8	2.0%
SMILES	Ecoli rRNA inh	RAD52 anneal inh	NSD2 HMT inh	CASP6 VEID inh	AF4-AF9 inh	Alpha artifact
S=C(Nc1ccc2nsnc2c1)N1CCCCC1	-19.6	-5.2	61.4*	47.2*	-15.3	8.6%
C[C@H](CO)N1C[C@H](C)[C@@H](CN(C)C(=O)c2ccccc2)Oc2ncc(C3=CCCC3)cc2C1=O	-4.2	-5.0	.	-1.7	-2.8	.
NC(=O)[C@@H]1[C@H]2C(=O)O[C@H](c3ccccc3)[C@H](c3ccccc3)N2[C@H](c2ccc(O)cc2)[C@@]12C(=O)Nc1ccccc12	.	-0.8	.	1.6	10.1	.
Cc1ccc(-c2cc(C(=O)NCCCN3CCOCC3)c3ccccc3n2)cc1	9.5	-1.3	-0.7	-5.2	2.3	.
CN(C)CCC(=O)N1C/C(=C/c2ccccc2)C(=O)/C(=C\c2ccccc2)C1	-60.2	28.0	50.4*	-7.6	0.0	-7.0%
COc1ccc2nc3cccc(OC)c3nc2c1	-25.7	-12.3	101.2*	49.9*	2.4	-1.3%
Cc1noc(C)c1C(=O)NC(C)c1ccc(Cl)cc1Cl (centres undefined)	9.7	-3.2	0.8	-6.2	2.5	.
CC1OC(Nc2cccc3ccccc23)C(O)C(O)C1O (centres undefined)	.	.	64.6*	.	.	-1.7%
OCCNC(=S)Nc1ccc2nsnc2c1	0.3	-7.9	96.1*	5.6	0.0	-2.8%
O=C1/C(=C/c2ccccc2)CN(C(=O)CCN2CCOCC2)C/C1=C\c1ccccc1	-54.7	16.2	68.0*	10.8	3.0	-0.2%
Cn1c(COc2ccc(Cl)cc2)nnc1SCC(=O)NC1CCCCC1	.	.	50.5*	.	.	1.2%
C[C@H]1CCCCO[C@H](CN(C)Cc2ccc3c(c2)OCO3)[C@@H](C)CN([C@@H](C)CO)C(=O)c2cc(NC(=O)NC3CCCCC3)ccc2O1	3.4	28.0	.	-1.2	4.0	.
O=C1CC2(CCCCC2)CC(=O)N1CCc1ccccc1	-45.8	-10.2	74.5*	1.5	0.4	1.4%
CN1c2ccc(C#Cc3cccnc3)cc2[C@@H]2[C@@H](CCN2S(=O)(=O)c2ccccc2F)[C@@H]1CO	-3.1	1.0	.	-3.0	-0.2	.
O=C1[C@H]2[C@@H](c3ccc(C(F)(F)F)cc3)N[C@]3(CCCN(CC4CCCCC4)C3=O)[C@H]2C(=O)N1Cc1ccccc1	1.6	-2.0	.	4.2	4.4	.
CCn1c(O)c(C=Nc2ccccc2)sc1=S	8.9	-28.4	-1.0	-8.7	4.2	.
Cc1ccc(OCCCC(=O)Nc2ccccc2C(F)(F)F)cc1	.	.	54.2*	.	.	-0.4%
COc1ccc(-c2nc3ccc(Cl)cn3c2Cc2cccc(Cl)c2)cc1OC	-15.8	-12.5	.	1.2	4.1	.
C[C@@H]1CCCCO[C@H](CN(C)C(=O)Nc2ccc3c(c2)OCO3)[C@@H](C)CN([C@H](C)CO)C(=O)c2cc(NS(=O)(=O)c3cn(C)cn3)ccc2O1	1.5	11.0	.	5.6	-16.3	.
Cc1ccc(N2CS(=O)(=O)/C(=C/N(C)C)C2=O)cc1	.	.	64.0*	.	.	-1.1%
COC(=O)Nc1ccc2c(c1)N(C(=O)CCN(C)C)c1ccccc1CC2	6.8	-5.4	105.0*	1.1	0.9	-2.8%
C[C@@H]1CN([C@H](C)CO)C(=O)CCCn2nncc2CO[C@@H]1CN(C)Cc1ccc(Oc2ccccc2)cc1	-10.1	8.0	.	0.7	4.0	.
